The record followed here is PubChem BioAssay (NCATS).

The structures appear in SMILES notation. Inconclusive results are not listed. The source made the active and inactive calls. The call rests on the fitted dose curve; in most records, active means well fitted inhibition curve with a large enough effect; inconclusive means small, poorly fitted or top-dose-only effect; inactive means no such curve, though single readings can be large or run the other way.
On the % scale 0 is the no-effect control and ±100 the full control effect; potency means the concentration at half of the fitted maximal effect.

This experiment has as its system Zika virus NS2B-NS3 protease (linked construct). Kind of experiment: Primary screen NINDS Rhodamine qHTS for Zika virus inhibitors (AID 1347160). Further: nearly all actives have a fitted effect of over 55% in size. Conditions: purified NS2B-NS3 protease, Rhodamine110 substrate fluorescence; series mostly up to 57.1 µM; activity change, negative = inhibition: at the top concentration. The gist of the method: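 Kinetic fluorescence (Ex 480 nm, Em 540 nm) over 15 min with 1.5 microM Rhodamine110 peptide and 25 nM linked protease.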
Background: qHTS replaces the single test concentration by a dilution series.
Take `CCCCCN(CCC12CC3CC(CC(C3)C1)C2)C(=O)NCCCc1ccncc1`: the “activity change, negative = inhibition” value was 10% (inactive). On to `C[C@]1(CO)CN(c2cc(C(=O)Nc3ccc4c(c3)-c3c(c(C(N)=O)nn3-c3ccc(F)cc3)CC4)c(Cl)cn2)C[C@@]1(C)CO`, for which the “activity change, negative = inhibition” value was 2.4% (inactive). In the case of `CCN(CC)CCNC(=O)c1ccc2nc(-c3ccccc3)c(-c3ccc(CN4CCC(n5c(=O)[nH]c6ccccc65)CC4)cc3)nc2c1`, the “activity change, negative = inhibition” value is 242% (inactive). Regarding `COc1ccc(-n2nc(C(N)=O)c3c2C(=O)N(c2ccc(N4CCCCC4=O)cc2)CC3)cc1`, the “activity change, negative = inhibition” value was 23% (inactive). `Cc1c(NC(=O)OC[C@@H]2COCCN2)cn2ncnc(Nc3ccc4c(cnn4Cc4cccc(F)c4)c3)c12`: the result was inactive. Same read-out and setting: under `CC(=O)Nc1sc2c(c1-c1nc3ccccc3s1)CNC2` stands “inactive”. Consider `COc1cccc2c(NCc3ccccc3)nc(-n3c(N)nc4ccccc43)nc12`, for which the “activity change, negative = inhibition” value is -3.82% (inactive). On to `CS(=O)(=O)N1CCN(Cc2cc3nc(-c4cccc5[nH]ncc45)nc(N4CCOCC4)c3s2)CC1`, for which the “activity change, negative = inhibition” value was -18.8% (inactive).

Consider `O=C(Cc1ccc(-c2ccc(OCCN3CCOCC3)cc2)cn1)NCc1ccccc1`, for which the call was inactive. In the case of `NC(=O)Nc1cc(-c2cccc(F)c2)sc1C(=O)N[C@H]1CCCNC1`, the “activity change, negative = inhibition” value was 97.6% (inactive). For the compound `CC(=O)Nc1nc(C)c(-c2ccc(Cl)c(S(=O)(=O)NCCO)c2)s1`, the “activity change, negative = inhibition” value was 13.1% (inactive). In the case of `C#Cc1cccc(Nc2ncnc3cc(OC)c(OCCCCCCC(=O)NO)cc23)c1`, the “activity change, negative = inhibition” value is 5.19% (inactive). For the compound `Nc1ncnc2c1c(-c1cccc(OCc3ccccc3)c1)cn2C1CC(CN2CCCC2)C1` (configuration not stated), the “activity change, negative = inhibition” value is 276% (inactive). The same measure, in the same setting: the value for `Clc1cccc(-n2nnnc2NCc2ccccc2Oc2ccccn2)c1Cl` was 23.1% (inactive). As for `Nc1ccccc1NC(=O)c1ccc(CNC(=O)OCc2cccnc2)cc1`, the “activity change, negative = inhibition” value is 22.3% (inactive). The same measure, in the same setting: the value for `O=C(Nc1ncc(-c2cc(C(F)F)nn2-c2c(Cl)cccc2Cl)s1)C1CC1` was 19.8% (inactive). Take `Cc1cn2c(-c3cn[nH]c3)cnc2c(Nc2ccc(C(=O)N3CCNCC3)cc2F)n1`: the call was inactive. As to `c1ccc2c(CCNc3ccc(Nc4ccncc4)cc3)c[nH]c2c1`, the “activity change, negative = inhibition” value is 180% (inactive). For `CCCCCCCCCC(=O)N[C@@H](Cc1c[nH]c2ccccc12)C(=O)N[C@H](CC(N)=O)C(=O)N[C@@H](CC(=O)O)C(=O)N[C@@H]1C(=O)NCC(=O)N[C@@H](CCCN)C(=O)N[C@@H](CC(=O)O)C(=O)N[C@H](C)C(=O)N[C@@H](CC(=O)O)C(=O)NCC(=O)N[C@H](CO)C(=O)N[C@@H]([C@@H](C)CC(=O)O)C(=O)N[C@@H](CC(=O)c2ccccc2N)C(=O)O[C@@H]1C`, the “activity change, negative = inhibition” value was -10.5% [at 15.1 µM] (inactive).

As to `CC(C)c1cc(-c2n[nH]c(=O)n2-c2ccc3c(ccn3C)c2)c(O)cc1O`, the “activity change, negative = inhibition” value is -18.7% (inactive). As to `Cc1coc2c1C(=O)C(=O)c1c-2ccc2c1CCCC2(C)C`, the Potency was 14.1 µM (active).

Regarding `Cn1cc(-c2ccncc2)c(-c2ccc(OCc3ccc4ccccc4n3)cc2)n1`, the “activity change, negative = inhibition” value was -12% (inactive). For the compound `Cc1[nH]nc2ccc(-c3cncc(OC[C@@H](N)Cc4ccccc4)c3)cc12`, the “activity change, negative = inhibition” value is 73.9% (inactive). With `CC(C)c1cc(C(=O)N2Cc3ccc(CN4CCN(C)CC4)cc3C2)c(O)cc1O`, the “activity change, negative = inhibition” value was 21% (inactive). Regarding `CC(C)c1cnn2c(NCc3ccccc3)cc(N[C@@H](CO)[C@H](O)CO)nc12`, the “activity change, negative = inhibition” value is 4.36% (inactive).

As for `COc1cc(C)c(Sc2cnc(NC(=O)c3ccc(CNC(C)C(C)C)cc3)s2)cc1C(=O)N1CCN(C(C)=O)CC1` (configuration not stated), the “outcome” value was “inactive; activator”. Turning to `C=CC(=O)N1CCC[C@@H](n2nc(-c3ccc(Oc4ccccc4)cc3)c3c(N)ncnc32)C1`, the “activity change, negative = inhibition” value was 13.7% (inactive). For `Cc1ccc2nc(NC(=O)CSc3nc4c(c(=O)n3-c3ccccc3)SCC4)sc2c1`, the outcome was inactive.

As for `Cc1c(CN2CCN(S(C)(=O)=O)CC2)sc2c(N3CCOCC3)nc(-c3cnc(N)nc3)nc12`, the “activity change, negative = inhibition” value is 8.73% (inactive).

On to `COc1cc2c(Oc3ccc(NC(=O)C4(C(=O)Nc5ccc(F)cc5)CC4)cc3F)ccnc2cc1OCCCN1CCOCC1`, for which the “activity change, negative = inhibition” value is 131% (inactive). Turning to `COc1cc2c(Oc3ccc(-c4cnc(Nc5ccc(F)cc5)n(C)c4=O)cc3F)ccnc2cc1OCCCN1CCOCC1`, the “activity change, negative = inhibition” value was 37.1% (inactive). The same measure, in the same setting: under `COc1ccc(OC)c(-c2nnc3ccc(-c4ccc(OC)c(O[C@@H]5CCOC5)c4)nn23)c1` stands 20.7% (inactive).
